target: Trifunctional enzyme subunit alpha, mitochondrial (UniProt P40939); experiment: cross-link between two proteins; cross-linking mass spectrometry
Sequence (P40939 whole entry): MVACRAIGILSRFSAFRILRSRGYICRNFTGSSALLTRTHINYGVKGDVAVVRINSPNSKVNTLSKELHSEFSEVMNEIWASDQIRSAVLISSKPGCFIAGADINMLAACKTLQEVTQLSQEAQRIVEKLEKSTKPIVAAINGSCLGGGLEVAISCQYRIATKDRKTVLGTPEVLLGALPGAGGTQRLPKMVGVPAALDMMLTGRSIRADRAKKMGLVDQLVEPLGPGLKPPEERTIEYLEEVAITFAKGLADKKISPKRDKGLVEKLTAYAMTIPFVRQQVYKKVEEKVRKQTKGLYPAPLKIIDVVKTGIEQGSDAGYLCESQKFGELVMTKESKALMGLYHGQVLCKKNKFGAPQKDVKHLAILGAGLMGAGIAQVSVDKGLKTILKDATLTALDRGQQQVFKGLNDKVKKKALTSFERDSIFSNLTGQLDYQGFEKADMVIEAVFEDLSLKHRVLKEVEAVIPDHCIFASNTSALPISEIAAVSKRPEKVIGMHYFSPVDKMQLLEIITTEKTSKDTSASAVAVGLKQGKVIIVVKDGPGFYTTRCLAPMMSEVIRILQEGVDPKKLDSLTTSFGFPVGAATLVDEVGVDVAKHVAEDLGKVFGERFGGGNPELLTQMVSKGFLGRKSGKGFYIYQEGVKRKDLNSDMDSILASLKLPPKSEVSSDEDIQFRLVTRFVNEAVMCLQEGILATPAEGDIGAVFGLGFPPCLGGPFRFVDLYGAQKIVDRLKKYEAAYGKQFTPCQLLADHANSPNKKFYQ

Mitochondrial import inner membrane translocase subunit TIM50, Q3ZCQ8, sequence (Q3ZCQ8 whole entry): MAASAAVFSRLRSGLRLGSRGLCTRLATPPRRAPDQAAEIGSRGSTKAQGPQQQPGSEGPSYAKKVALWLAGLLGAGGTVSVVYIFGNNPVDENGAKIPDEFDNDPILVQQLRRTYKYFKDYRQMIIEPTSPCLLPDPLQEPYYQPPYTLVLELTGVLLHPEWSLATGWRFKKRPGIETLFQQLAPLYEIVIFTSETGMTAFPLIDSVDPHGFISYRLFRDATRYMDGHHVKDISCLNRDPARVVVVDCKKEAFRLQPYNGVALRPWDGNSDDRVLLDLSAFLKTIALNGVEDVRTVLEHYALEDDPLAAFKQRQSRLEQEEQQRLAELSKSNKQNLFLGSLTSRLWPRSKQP
Cytochrome c, P99999, sequence (P99999 whole entry): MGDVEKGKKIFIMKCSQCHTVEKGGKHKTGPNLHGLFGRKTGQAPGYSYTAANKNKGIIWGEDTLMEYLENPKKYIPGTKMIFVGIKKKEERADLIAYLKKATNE

Listed as a hit, yes:
ATP synthase F(1) complex subunit alpha, mitochondrial, P25705
ATP synthase F(0) complex subunit g, mitochondrial, O75964
ADP/ATP translocase 2, P05141

target: Calnexin (UniProt P27824); experiment: cross-link between two proteins; affinity purification or IP with mass spectrometry; cross-linking mass spectrometry
Sequence (P27824 whole entry): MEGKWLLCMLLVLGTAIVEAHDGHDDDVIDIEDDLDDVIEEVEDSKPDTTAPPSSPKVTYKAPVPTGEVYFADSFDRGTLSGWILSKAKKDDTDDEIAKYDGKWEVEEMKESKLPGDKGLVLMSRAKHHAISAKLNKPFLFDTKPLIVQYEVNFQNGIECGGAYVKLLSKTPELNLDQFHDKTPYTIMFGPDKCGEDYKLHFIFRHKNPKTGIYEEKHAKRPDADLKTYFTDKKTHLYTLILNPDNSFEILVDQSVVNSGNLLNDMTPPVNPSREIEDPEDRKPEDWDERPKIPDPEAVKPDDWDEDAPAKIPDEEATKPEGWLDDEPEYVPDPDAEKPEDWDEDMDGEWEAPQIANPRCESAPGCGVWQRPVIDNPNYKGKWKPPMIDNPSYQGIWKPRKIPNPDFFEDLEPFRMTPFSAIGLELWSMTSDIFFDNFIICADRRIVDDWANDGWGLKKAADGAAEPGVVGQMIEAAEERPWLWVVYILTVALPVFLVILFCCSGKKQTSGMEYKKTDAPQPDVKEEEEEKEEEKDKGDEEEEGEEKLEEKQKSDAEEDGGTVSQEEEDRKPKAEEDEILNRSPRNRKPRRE

Listed as a hit, yes:
Dolichyl-diphosphooligosaccharide--protein glycosyltransferase subunit 2, P04844
Dolichol-phosphate mannosyltransferase subunit 1, O60762
Dolichyl-diphosphooligosaccharide--protein glycosyltransferase subunit 1, P04843

target: Cytochrome c oxidase assembly factor 7 (UniProt Q96BR5); experiment: as above

Listed as a hit, yes:
Cytochrome c oxidase assembly factor SCO2, O43819
Cytochrome c oxidase copper chaperone, Q14061
Tetratricopeptide repeat protein 19, mitochondrial, Q6DKK2
Myristoylated alanine-rich C-kinase substrate, P29966
Cytochrome c, P99999
Mitochondrial import inner membrane translocase subunit TIM50, Q3ZCQ8
Dynamin-like GTPase OPA1, mitochondrial, O60313
Cytochrome c oxidase assembly factor 6 homolog, Q5JTJ3
